From PubChem BioAssay
In the library only some 7.5% were active in any assay of this set; here they are far more common.
FLuc counter: inhibits or activates purified firefly luciferase, miR-21 counter-screen; P08659; purified FLuc, Km substrates, luminescence inhibition; Potency, µM (titrated, usually from 57.5 µM), for inactives: top-dose activity change, negative = inhibition, usual class: inhibitors; 360,000 compounds, 6.9% hits;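 note: plate controls were vehicle for no effect and reference inhibitor for full effect; nearly all actives have a fitted effect of over 55% in size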
Target sequence (P08659 whole entry, looked up): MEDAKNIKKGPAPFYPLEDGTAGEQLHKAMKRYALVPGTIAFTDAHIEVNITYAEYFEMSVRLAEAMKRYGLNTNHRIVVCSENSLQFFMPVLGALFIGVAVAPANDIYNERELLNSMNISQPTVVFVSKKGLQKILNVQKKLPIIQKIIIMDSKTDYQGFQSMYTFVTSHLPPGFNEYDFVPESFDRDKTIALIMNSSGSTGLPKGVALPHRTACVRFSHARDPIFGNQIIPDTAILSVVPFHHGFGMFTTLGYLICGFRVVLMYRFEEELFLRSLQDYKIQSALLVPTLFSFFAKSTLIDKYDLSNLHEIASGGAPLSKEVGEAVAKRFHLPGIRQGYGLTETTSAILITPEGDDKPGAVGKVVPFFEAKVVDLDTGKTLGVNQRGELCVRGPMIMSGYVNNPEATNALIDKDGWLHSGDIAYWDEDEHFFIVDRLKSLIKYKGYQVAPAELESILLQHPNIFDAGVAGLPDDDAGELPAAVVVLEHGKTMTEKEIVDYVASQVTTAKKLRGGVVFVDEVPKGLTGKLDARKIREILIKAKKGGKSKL
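Purified P. pyralis luciferase (10nM final) with 10uM D-luciferin and 10uM ATP (Km levels) in 50mM Tris acetate pH 7.5, 10mM Mg acetate, 0.01% Tween-20, 0.05% BSA; qHTS 6-point titration, ~60 µM downward; luminescence read.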
Rab9 prom act: activates the Rab9 promoter | Huh7 Rab9 promoter-luciferase reporter, luminescence, 24 h | Potency, µM (highest dose often 9.22 µM), for the others: top-dose activation, negative = inhibition, hits mostly activators | 320,000 compounds, 2.8% hits; note: % of control where 0% means no effect; nearly all actives have a fitted effect of over 60% in size
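Huh7 cells stably carrying Rab9 promoter–luciferase reporter, plated 1500 cells/well, compound added after 2 h and incubated 24 h at 37 °C; luciferase luminescence then read after 10 min with detection reagent.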
NPC1 promoter act: activates the NPC1 promoter; Huh7 NPC1 promoter luciferase reporter, 24 h; Potency, µM (series often up to 9.22 µM), inactives show top-dose activation, hits mostly activators; 320,000 compounds, 2.4% hits; AID 485313; note: % of control where 0% means no effect; nearly all actives have a fitted effect of over 60% in size
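Stably transfected Huh7 (NPC1 promoter→luciferase), 1500 cells/well in Opti-MEM + 10% FBS, 2 h settle, then compound 24 h at 37 °C. Luminescence after 10 min with Amplite reagent.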
ELG1 genotox: inducers of genotoxicity in HEK293T ELG1-luciferase cells. Potency, µM (highest dose often 46 µM), without a hit: top-dose activity change, positive = activation, most hits filed as activators. 330,000 compounds, 1.3% hits. HEK293T ELG1-luciferase reporter, luminescence, 16 h; note: % of control where 0% means no effect; nearly all actives have a fitted effect of over 60% in size
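Genotoxicity was scored as increased ELG1-luciferase reporter signal, measured by ONE-Glo luminescence (30 min, room temperature). Compound or vehicle exposure of the HEK293T reporter cells lasted 16 hr at 37°C.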
SMN2 splice up: enhancers of SMN2 splice variant expression; HEK293 SMN2-luciferase splicing reporter, luminescence, 30-36 h; 210,000 compounds, 2.8% hits; Potency, µM (series often up to 46.1 µM), without a hit: top-dose activity change, positive = activation, usual class: activators; AID 1458; note: % of control where 0% means no effect; nearly all actives have a fitted effect of over 55% in size
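HEK293 cells carry an SMN2 […]–luciferase reporter in which exon 7 inclusion puts luciferase in frame. Cells were plated 10-12 h before compound addition, then incubated 30-36 h at 37C. ONE-Glo luminescence was read; sodium butyrate at 4.5 mM final served as control.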
An asterisk follows results filed as active; ? = inconclusive; · = no result given; [ ] = dose if it differs, or a comment. Calls come from the whole dose curve; as a rule, active = well fitted curve in the direction sought with a large enough effect; inconclusive = small, poorly fitted or top-dose-only effect, or another doubt; inactive = no such curve, though single readings can be large; an effect the other way counts as inactive or inconclusive. Potency is the fitted concentration of half-maximal effect.

SMILES	FLuc counter	Rab9 prom act	NPC1 promoter act	ELG1 genotox	SMN2 splice up
O=C(Nc1ccc(C(=O)N2CCCCC2)cc1)c1cccs1	?	13.3%	13.8%	?	·
COC(=O)c1cccc(NC(=O)Nc2ccc(Cl)cc2)c1	2.69µM*	3.16µM*	2.24µM*	-1.4%	·
O=C(Cc1cccs1)N=Nc1c(O)[nH]c2ccccc12	?	24.9%	10.3%	9.6%	·
COc1ccc(OC)c(S(=O)(=O)n2ccc(C)n2)c1	0.1%	-0.3%	2.3%	-0.3%	·
Oc1ccc(/C=N/Nc2cccc3cccnc23)c(O)c1	4.78µM*	3.16µM*	9.4%	6.51µM*	12.6µM*
COC(=O)c1sc(NC(=S)NC(=O)c2cccc(C)c2)nc1C	?	?	21.3%	?	22.2%
CCC(=O)NCCc1nc2cc(NC(=O)c3ccco3)ccc2n1C	16.9µM*	?	?	?	·
C=CCc1ccc(OCC(O)COc2ccc(CC=C)cc2OC)c(OC)c1	?	-4.1%	0.4%	-0.3%	-33.4%
O=C1CS/C(=C/C(=O)c2cccc(Cl)c2)N1	?	1.3%	5.0%	13.6%	9.6%
O=C(c1ccc2c3n(nc2c1)-c1ccccc1CO3)N1CCOCC1	4.78µM*	1µM*	1.58µM*	?	·
O=C(c1ccc(F)cc1)C1CCN(C(=S)Nc2ccc(F)cc2)CC1	-1.3%	-7.0%	-6.4%	-6.8%	·
Cc1ccc(-c2nc3ccccc3n2C)o1	5.36µM*	1.12µM*	1.58µM*	2.91µM*	11.2µM*
COc1ccc(CCC(=O)NC2CC(=O)N(c3ccccc3)C2)cc1 (configuration not stated)	-0.8%	·	·	·	·
Cc1ccc(CN=C2Nc3ccccc3CS2)cc1	0.601µM*	0.447µM*	0.501µM*	2.59µM*	7.94µM*
CC1=NN(c2ccc(Cl)c(C(=O)O)c2)C(=O)/C1=C\c1ccc(-c2ccc(C(=O)O)cc2)o1	26.9µM*	4.7%	0.3%	1.3%	25.6%
CN(C)c1ccc(C2C3=C(CCCC3=O)OC3=C2C(=O)CCC3)cc1	0.4%	-7.6%	-1.9%	0.7%	4.7%
Nc1c(C(=O)Nc2nc3ccccc3s2)sc2nc(-c3cccs3)ccc12	2.39µM*	?	?	?	?
Cc1ccc2c(CNCc3ccco3)cc(=O)oc2c1	23.9µM*	?	?	?	12.6µM*
Cc1[nH]n(-c2ccccc2)c(=O)c1N=Nc1c(Cl)cccc1Cl	-14.8%	9.9%	14.8%	7.0%	·
Cn1c(Cl)c(/C=N/OC(=O)c2ccccc2Cl)c2ccccc21	6.75µM*	-1.1%	2.1%	-2.5%	-1.1%
O=S(=O)(c1cccc2nonc12)N1CCN(c2ccc(F)cc2)CC1	26.9µM*	-8.1%	-1.5%	6.0%	·
Nc1ccc2nc(-c3cc(Cl)c(N)c(Cl)c3)[nH]c2c1	6.01µM*	3.16µM*	?	?	15.8µM*
CCOc1ccc(C(=O)Cc2cc3cccc(OC)c3oc2=O)cc1	?	1.1%[1.84 µM]	1.0%	3.0%	·
CC1CCC/C(=C\Nc2ccc(C(=O)O)cc2)C1=O (configuration not stated)	4.78µM*	?	?	?	·
CC(=O)c1cccc(-c2csc(N3CCC(C(N)=O)CC3)n2)c1	16.9µM*	0.398µM*	1.26µM*	13.9%	·
SMILES	FLuc counter	Rab9 prom act	NPC1 promoter act	ELG1 genotox	SMN2 splice up
CCn1c(NC)cc(=O)n(C)c1=O	-2.1%	-0.8%	2.1%	-3.3%	13.0%
O=C(N/N=C/c1ccc(Br)cc1)c1ccc(Br)o1	4.26µM*	3.16µM*	?	?	11.2µM*
O=C(/C=C/c1ccco1)Nc1cccc(S(=O)(=O)N2CCOCC2)c1	16.9µM*	?	11.7%	0.7%	16.4%
COc1ccc(CCOC(=O)c2ccc(NC(=O)CC#N)cc2)cc1	-12.9%	1.7%	-0.1%	4.4%	·
NC(=O)N/N=C/CCc1ccccc1	2.9%	-1.0%	0.7%	-0.5%	·
CC(=O)c1c(N2CCN(c3ccccn3)CC2)nc(=S)n(-c2ccccc2)c1C	-0.6%	-9.0%	2.3%	-0.6%	-0.6%
CC1CCCC(C)N1C(=O)CSc1nnc(-c2cccs2)o1 (configuration not stated)	12µM*	1.58µM*	1.12µM*	?	11.2µM*
CCOC(=O)C1(Cc2cccc(OC)c2)CCCN(Cc2ccc(NC(C)=O)cc2)C1 (configuration not stated)	1.4%	0.0%	0.5%	-1.7%	·
O=C(c1ccc(C#Cc2ccccc2)o1)N1CCN(c2ccccn2)CC1	?	2.6%	1.6%	0.9%	-13.7%
O=C(NCCCCNC(=O)c1cccs1)c1cccs1	2.4%	0.8%	-0.5%	3.4%	-0.4%
COc1ccc(CC(=O)OCC(=O)N(CC(C)C)c2c(N)n(Cc3ccccc3)c(=O)[nH]c2=O)cc1	-1.6%	-6.1%	-1.0%	17.2%	·
CCOC(=O)C1Sc2ccccc2NC1=O (configuration not stated)	-6.6%	-5.4%	-0.6%	4.0%	-3.6%
O=C1CC(N2CCN(c3nc4ccccc4s3)CC2)C(=O)N1c1ccc(F)cc1 (configuration not stated)	-0.9%	0.9%	2.6%	1.1%	11.8%
CCOC(=O)CSc1nnc(-c2ccc(OC)cc2)o1	16.9µM*	·	·	·	-0.3%
COc1ccc(/C=C/c2ccc3ccccc3[n+]2C)cc1OC	16.9µM*	-11.3%	-4.0%	?	·
COc1cc(C(=O)COC(=O)C2CC2(Cl)Cl)cc(OC)c1OC (configuration not stated)	·	·	·	6.3%	·
O=C(Nc1nc2cc3c(cc2s1)OCO3)c1ccco1	0.239µM*	0.224µM*	0.251µM*	4.2%	·
Cc1[nH]c2ccccc2c1/C=N/NC(=O)c1cc(-c2cccs2)[nH]n1	15.1µM*	-1.0%	-3.7%	-5.0%	9.3%
Cc1ccc(N2C(=O)c3ccccc3C2Nc2ccccc2F)nc1 (configuration not stated)	-0.5%	20.0%	-5.1%	2.5%	-4.7%
C[C@H](NC(=O)c1[nH]cnc1C(=O)Nc1ccon1)c1ccccc1	1.1%	1.3%	-2.1%	-0.5%	·
CN(C)c1ccc(/C=N/N2C(=O)c3ccccc3C2=O)cc1	0.426µM*	10.3%	-0.3%	6.6%	·
CCn1ccc2c(OCC(=O)NCCc3ccc(OC)c(OC)c3)cccc2c1=O	-1.0%	2.3%	-4.2%	0.4%	·
Cc1cc(-n2nc3ccccc3n2)c(O)c([N+](=O)[O-])c1	1.8%	-5.4%	1.6%	0.3%	·
Cc1c(OCC(=O)NCc2ccccn2)ccc2c3c(c(=O)oc12)CCCC3	-4.2%	0.2%	10.4%	-0.5%	·
